From PubChem
In the library only some 0.5% were active in any assay of this set; here they are far more common.
Menin MLL FP TR = menin-MLL binding inhibition, Texas Red mutant peptide. Menin + Texas Red MLL mutant peptide, fluorescence polarization. Potency, µM (top dose mostly 61.6 µM), actives largely listed as inhibitors. O00255. actives 0.23% (n = 270,000); active = well fitted inhibition curve with a large enough effect in the polarisation, with a control signal flat, not every such curve was filed as active; inconclusive = small, poorly fitted or top-dose-only effect, or effect the other way, or a change in a side signal; inactive = no such curve, though single readings can be large or run the other way; the % refers to the polarisation
TexasRed fluor = alters Texas Red total fluorescence, flagging assay interference. TRb/SRC2 Texas Red total fluorescence interference. Potency, µM (titrated, usually from 106 µM). actives 0.29% (n = 280,000); active = well fitted curve in either direction with a large enough effect; inconclusive = small, poorly fitted or top-dose-only effect
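Human TRb ligand-binding domain at 0.6 uM with 20 nM Texas Red SRC2 peptide in Tris buffer containing 1 uM T3 and 5% DMSO, incubated with compound 5 h at ambient temperature. Total fluorescence (555/632 nm) calculated as parallel + 2 × perpendicular.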
MLL CXXC-DNA inh = inhibitors of human MLL CXXC domain-DNA interaction. Q03164. MLL-CXXC / FITC-HOXA9 DNA fluorescence polarization. Potency, µM (highest dose often 115 µM), usual class: inhibitors. actives 0.037% (n = 290,000). AID 2662; active = well fitted inhibition curve with a large enough effect in the polarisation, with a control signal flat, not every such curve was filed as active; inconclusive = small, poorly fitted or top-dose-only effect, or effect the other way, or a change in a side signal; inactive = no such curve, though single readings can be large or run the other way; the % refers to the polarisation
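Steps: dispense CXXC domain solution (7 uM) → pin compounds or unlabeled HOX-A9 DNA control → 5 min ambient → add FLSN-HOX-A9 solution (50 nM) → spin → 30 min ambient → fluorescence polarization. Tris pH 7.5/NaCl/DTT/BSA buffer.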
Menin-MLL FL inh = inhibitors of human menin-MLL interaction, wild-type MLL peptide. Fluorescence polarization, fluorescein-MLL peptide displacement from menin. FP activity change, % at 61.4 µM. 290,000 tested, under 10 active; active = well fitted curve in the direction sought with a large enough effect in the polarisation, not every such curve was filed as active; inconclusive = small, poorly fitted or top-dose-only effect, or effect the other way, or a change in a side signal; inactive = no such curve, though single readings can be large or run the other way; the % refers to the polarisation
TRb SRC2 PPI = TRbeta-SRC2 interaction inhibition. P10828. TRbeta-SRC2 peptide binding, fluorescence polarization; receptor liganded with 1 µM T3. Potency, µM (doses to about 106 µM), most hits filed as inhibitors. actives 0.065% (n = 280,000); active = well fitted inhibition curve with a large enough effect; inconclusive = small, poorly fitted or top-dose-only effect, or effect the other way; note: nearly all actives have a fitted effect of over 50% in size
Target sequence (P10828 whole entry, looked up): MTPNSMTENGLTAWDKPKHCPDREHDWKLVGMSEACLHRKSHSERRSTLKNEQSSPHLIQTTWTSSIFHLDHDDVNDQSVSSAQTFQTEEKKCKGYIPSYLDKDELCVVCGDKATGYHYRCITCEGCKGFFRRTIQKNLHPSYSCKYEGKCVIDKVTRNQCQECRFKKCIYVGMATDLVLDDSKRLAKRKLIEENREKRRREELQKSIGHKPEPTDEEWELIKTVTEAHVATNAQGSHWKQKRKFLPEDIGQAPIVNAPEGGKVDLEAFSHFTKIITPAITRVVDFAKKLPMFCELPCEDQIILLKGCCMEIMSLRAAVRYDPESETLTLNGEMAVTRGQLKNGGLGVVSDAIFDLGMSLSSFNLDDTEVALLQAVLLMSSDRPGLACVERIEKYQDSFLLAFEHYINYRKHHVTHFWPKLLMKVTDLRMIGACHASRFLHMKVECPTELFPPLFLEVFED
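TRb LBD 0.6 uM + Texas Red SRC2 peptide 20 nM, 1 uM T3, Tris buffer w/ 5% DMSO; compound pinned, 5 h RT; FP read ex 555/em 632; normalized to unbound and bound controls.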
GoLoco inh red = RGS12 GoLoco-Gai1 interaction inhibition; Gai1:RGS12 GoLoco peptide FP, rhodamine, 10 min; Potency, µM (titrated, usually from 61.6 µM), usual class: inhibitors; actives 0.44% (n = 230,000); AID 880; active = well fitted inhibition curve with a large enough effect, not every such curve was filed as active; inactive = no such curve, though single readings can be large or run the other way; note: nearly all actives have a fitted effect of over 30% in size
Hits are given with their value; 0 = inactive; ? = inconclusive; - = no result shown; ! = not confirmed by another sample; [ ] = another dose, or the depositor's remark.

SMILES	Menin MLL FP TR	TexasRed fluor	MLL CXXC-DNA inh	Menin-MLL FL inh	TRb SRC2 PPI	GoLoco inh red
CCc1ccccc1NC(=O)CN1C(=O)c2cccnc2Oc2ccc(Cl)cc21	-	14µM[quencher]	-	-	0	-
CC(C)N=c1cc2n(-c3ccc(Cl)cc3)c3ccccc3nc-2cc1Nc1ccc(Cl)cc1	?	0	0	0	0	10µM
CC(C)Cc1c(C(=O)O)c(C(F)F)nc(C(F)(F)F)c1C1=NCCS1	-	0	-	-	0	-
COc1ccccc1N1CCN(/N=C/c2cc(OC)c(O)c(OC)c2)CC1	0	0	0	0	0	2.8µM
O[C@@H](c1cc(C(F)(F)F)nc2c(Cl)cc(Cl)cc12)C1CCCCN1 (some centres undefined)	-	-	-	-	-	0[14.2 µM]
CC1=C(C(=O)N2CCOCC2)C(c2cc(C)cs2)NC(=O)N1 (centres undefined)	?	28µM[fluorescent]	0	0	20µM	0
COC(CNC(=O)c1ccc2c3c(onc13)-c1ccccc1C2=O)OC	-	0	0	?	0	10µM
N#Cc1cccc(-c2nc3cnc(N4CCOCC4)nc3n(Cc3ccc(F)cc3)c2=O)c1	0	-	-	0	-	0
CN1CCc2c(sc3c2C(=O)NC(c2cccs2)N3)C1 (centres undefined)	28µM	45µM[fluorescent]	0	?	?	0
CO[C@@H]1[C@H](OC(=O)/C=C/C=C/C=C/C=C/C(=O)O)CC[C@]2(CO2)[C@H]1[C@@]1(C)O[C@@H]1CC=C(C)C	-	0	-	-	0	-
Cc1ccc(N=Nc2c(O)ccc3ccccc23)c([N+](=O)[O-])c1	-	0	-	-	0	-
COc1ccc(NS(=O)(=O)c2cccs2)cn1	0	0	0	0	0	0
COc1ccc2[nH]c3c4c(ccc3c2c1)C(=O)C=CC4=O	-	0	0	0	0	22µM
Cc1ccccc1NC(NC(=O)OCCn1c([N+](=O)[O-])cnc1C)C(Cl)(Cl)Cl (centres undefined)	0	7.1µM[quencher]	0	0	0	0
CC(=O)O[C@@H]1C(CO[Si](C)(C)C(C)(C)C)=C(Br)C(=O)[C@@H]2O[C@]12C	0	0	-	0	0	0
Nc1ccc(N)c(C(=O)O)c1	?	?	?	0	0	16µM
COc1ccc(-c2cc(OC(=O)c3cccc(Cl)c3)c3c(C)oc(C)c3c(=O)c2)cc1OC	-	0	-	-	0	-
NC(=[SH+])N=N/C=C1/C=CC=CN1.O=S(=O)(O)O.[Fe]	-	-	-	-	-	0[14.2 µM]
O=C(Nc1cccc(C(F)(F)F)c1)c1ccc2nc(-c3ccco3)c(-c3ccco3)nc2c1	-	8.91µM[quencher]	0	?	?	0
Cc1ccc(S(=O)(=O)Nc2cccc3ccc(C)nc23)cc1	?	0	-	0	0	-
COC(CNC(=O)c1cccnc1)OC	?	0	0	0	0	0
CCOC(=O)N1CCN(c2cc(NCCC(=O)O)c3c4c(onc24)-c2ccccc2C3=O)CC1	?	13µM[fluorescent]	?	?	28µM	0
CCN1/C(=C2\C(=O)N(c3ccccc3)N=C2C)C=Cc2cc(C)ccc21	0	0	0	0	0	3.5µM
CCOC(=O)c1ccn(-c2nc(-c3cccc(OC)c3)cc(C(F)(F)F)n2)n1	-	0.0022µM[quencher]	-	-	0	-
Cn1c(=O)c2c(-c3ccc(Br)cc3)n(Cc3ccc(F)cc3)cc2n(C)c1=O	-	0	-	-	0	-
SMILES	Menin MLL FP TR	TexasRed fluor	MLL CXXC-DNA inh	Menin-MLL FL inh	TRb SRC2 PPI	GoLoco inh red
COc1ccccc1CNS(=O)(=O)c1ccc2c(c1)CC(C)N2C(=O)C1CCC1 (centres undefined)	0	22µM[quencher]	0	0	0	-
C[Si](Cl)(Cl)[Si](C)(Cl)Cl	-	0	-	-	0	-
COc1ccc2c(c1)CCc1c(C(=O)Nc3c(C)nn(Cc4ccccc4C)c3C)noc1-2	-	0	-	-	0	-
Cc1ccccc1OCc1ccc(-c2nc(C#N)c(N3CCC(C(N)=O)CC3)o2)o1	-	0	-	-	0	-
O=C(c1ccccc1)N1N=C(c2ccccc2O)CC1c1ccccc1 (centres undefined)	28µM	-	?	0	-	-
O=S(=O)(c1ccc2ccccc2c1)N1CCOCC1	0	-	0	0	-	-
CCOc1cccc(C(=O)NC(=S)Nc2ccc(N3CCN(CC)CC3)cc2)c1	7.08µM	0	0	0	0	0
Cc1ccsc1C1NC(=O)c2c(sc3c2CCN(C)C3)N1 (centres undefined)	0	0	0	?	0	0
CCSC(=O)N(CC(C)C)CC(C)C	-	0	-	-	0	-
COc1ccc2ccc3c(c2c1)N=CC1(O3)N(C)c2ccccc2C1(C)C (centres undefined)	0	?	0	0	28µM	0
Clc1cc(Cl)c(OCC#CI)cc1Cl	0	-	0	0	-	-
O=C(/C=C/c1ccc(O)c(O)c1)O[C@H](Cc1ccc(O)c(O)c1)C(=O)O	-	25.1µM[quencher]	0	0	?	15.8µM
CC(NC(=O)c1c(O)nc2ccccn2c1=O)c1ccccc1 (centres undefined)	-	18µM[quencher]	-	-	0	-
NC(Cc1ccc(O)c(O)c1)C(=O)O (centres undefined)	?	0	-	0	0	0
Cc1ccc(NC(=O)CN2C(=O)c3cccnc3Oc3ccc(Cl)cc32)cc1	-	18µM[quencher]	-	-	0	-
CCOC(=O)C(=Cc1ccc(Br)cc1)C(=O)OCC	28µM	0	0	0	0	0
OCCN(CCO)c1nc(N2CCCCC2)c2nc(N(CCO)CCO)nc(N3CCCCC3)c2n1	?	40µM![fluorescent]	?	?	?	0
COc1ccc(N2CCN(c3oc(-c4ccc(COc5cccc(C)c5)o4)nc3C#N)CC2)cc1	-	?	-	-	0	-
CCCc1ccc(-c2ccc(C(=O)Oc3ccc(Br)cc3)cc2)nc1	-	0.035µM[quencher]	-	-	0	-
CN(CCCCCC(=O)/C=N/O)Cc1ccccc1	0	0	0	0	0	0
CCCCSc1nnc2c(n1)OC(c1ccc(C)s1)Nc1ccccc1-2 (centres undefined)	-	0	-	-	0	-
N#C/C(=C\c1ccc(-c2cccc(Cl)c2)o1)C(=O)Nc1cccc(C(F)(F)F)c1	-	0.0891µM[quencher]	-	-	?	-
COc1ccccc1N1CCN(C(=O)CNS(=O)(=O)c2ccc(Br)s2)CC1	0	79µM[quencher]	0	0	?	-
CCSc1nc2sc3c(c2c(=O)n1-c1ccc(C)c(Cl)c1)CCN(C(C)=O)C3	-	0	-	-	0	-
O=C(Cn1c(=O)oc2cc(S(=O)(=O)N3CCCC3)ccc21)NC1CCCc2ccccc21 (centres undefined)	32µM	0	0	0	0	0
SMILES	Menin MLL FP TR	TexasRed fluor	MLL CXXC-DNA inh	Menin-MLL FL inh	TRb SRC2 PPI	GoLoco inh red
COc1ccccc1-c1cc(C(=O)Nc2cc(Cl)ccc2O)no1	-	0	-	-	0	-
COC(=O)/C=C/c1cc(O)ccc1O	-	0	-	-	0	2.82µM
O=C(N/N=C\c1cn(-c2ccccc2)nc1-c1ccccc1)c1ccc2c(c1)OCO2	25µM	0	0	0	0	0
O=C(O)C(c1ccc(Cl)cc1)c1ccc(Cl)cc1	-	0	-	-	0	-
Cc1ccc(NC(=O)N2CCc3cc(S(=O)(=O)N4CCC(C)CC4)ccc32)cc1F	-	28µM[quencher]	-	-	0	-
CN=c1nc(-c2ccccc2)n(-c2ccccc2)s1	0	0	0	0	0	5µM
Cc1cccn2c(=O)c(/C=C(\C#N)C(=O)NC3CCS(=O)(=O)C3)c(N3CC(C)OC(C)C3)nc12 (centres undefined)	-	0	0	0	0	0
COc1ccc2nc(SCC(=O)Nc3ccc(S(=O)(=O)N4CCCC4)cc3)c(C#N)cc2c1	15.8µM	0	0	0	0	0
CC(C)CCCCCCc1ccc(OCCOCCO)cc1	-	0	-	-	0	-
O=[N+]([O-])c1ccc(-c2cn3nc(-c4ccccc4)c(-c4ccccc4)nc3n2)cc1	-	?	?	?	?	0
